A selection: hits, their analogues and other compounds. The true share with any hit is near 8%.
KB-V1 cytotox: kills drug-selected multidrug resistant KB-V1 cells; KB-V1 MDR cells viability, CellTiter-Glo, 72 h; Potency, µM (doses to about 46.1 µM), actives largely listed as cytotoxic; 3.4% of 400,000 active; AID 1347076; also: % is scaled to controls: 0 for no effect and ±100 for the full control effect; nearly all actives have a fitted effect of over 60% in size
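Cytotoxicity via CellTiter-Glo luminescence after 72 h compound exposure at 37 degrees C. Cells: drug-selected KB-V1 line, DMEM phenol-red free plus 10% FBS. Compounds tested at multiple concentrations; normalized data fitted to concentration-effect curves.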
HT1080 IDH1KD tx: toxicity to HT-1080 IDH1 knockdown cells (counter line). HT-1080 IDH1 knockdown viability, ATP luminescence, 48 h. Potency, µM (highest dose often 46.1 µM), without a hit: top-dose activity, negative = toxicity, actives largely listed as cytotoxic. 2% of 360,000 active. AID 686971;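 also: 0% = DMSO wells and -100% = cell-free medium wells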
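IDH1KD HT-1080 cells, 750/well, RPMI + 5% FBS; compound pinned after 2 h settling; 48 h, 37 °C; CellTiter-Glo luminescence; % activity normalised to DMSO and no-cell wells; curves fitted, classed by r2 and efficacy.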
MCF10A rerep: induces DNA re-replication in MCF 10a normal breast cells. MCF 10A DNA re-replication, Hoechst nuclear intensity, 48 h. 2.9% of 350,000 active. Potency, µM (highest dose often 46.1 µM), without a hit: at the top dose activity, positive = re-replication, usual class: activators. AID 624296; also: % of control where 0% means no effect; nearly all actives have a fitted effect of over 50% in size
SW480 rerep: DNA re-replication induction in SW480 cells | Potency, µM (top dose mostly 46.1 µM), inactives show top-dose re-replication activation, hits mostly activators | 1.8% of 340,000 active | AID 624297 | SW480 DNA re-replication, Hoechst DNA content imaging, 48 h; also: % of control where 0% means no effect; nearly all actives have a fitted effect of over 55% in size
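First, 250 cells per well were seeded. Next, compound or vehicle (23 nL) was pinned in, plates sat 48 hr at 37 C. Finally Hoechst was added for 40 min before fluorescence scanning.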
KB-3-1 tox: KB-3-1 parental cell cytotoxicity. 1.4% of 400,000 active. KB-3-1 viability, CellTiter-Glo ATP luminescence, 72 h. Potency, µM (series often up to 46.1 µM), actives largely listed as cytotoxic; also: % is scaled to controls: 0 for no effect and ±100 for the full control effect; nearly all actives have a fitted effect of over 60% in size
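Multi-concentration cytotoxicity screen in KB-3-1 cells grown in DMEM lacking phenol red with 10% FBS. After 72 h at 37 °C with compound, ATP-dependent luminescence was recorded.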
HT1080NT lethal: kills 2HG-producing HT-1080-NT fibrosarcoma cells; HT-1080-NT fibrosarcoma viability, CellTiter-Glo ATP luminescence, 48 h; Potency, µM (series often up to 46.1 µM), inactives show at the top dose activity, negative = less viability, most hits filed as cytotoxic; 1.6% of 360,000 active; AID 686970;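 also: NT is the 2HG producing partner of a matched IDH1 knockdown line; 0% = DMSO-treated cells and -100% = media-only wells without cells; nearly all actives have a fitted effect of over 55% in size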
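750 cells/well, RPMI + 5% FBS; 2 h settle, compound pin-transfer, 48 h at 37 degrees C. CellTiter-Glo 10 min RT, luminescence. Normalized to DMSO and media-only wells.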
* marks the source's active call; other numbers are inactive results; i = inactive; ? = inconclusive; . = no result shown; [ ] = remark or other dose. Calls follow the shape of the dose curve; as a rule, active = well fitted curve in the direction sought with a large enough effect; inconclusive = small, poorly fitted or top-dose-only effect, or another doubt; inactive = no such curve, though single readings can be large; an effect the other way counts as inactive or inconclusive. Potency is read from the fitted curve at half-maximal effect.

SMILES	KB-V1 cytotox	HT1080 IDH1KD tx	MCF10A rerep	SW480 rerep	KB-3-1 tox	HT1080NT lethal
CCN(Cc1ccccc1)C(c1cccc(C#N)c1)c1nnnn1C(C)(C)C (stereo not drawn)	13µM*	?	1%	-1%	i	-23%
Cc1c(NC(=O)C(C)Oc2cccc(F)c2)c(=O)n(-c2ccccc2)n1C (stereo not drawn)	i	18%	-5%	23µM*	i	-2%[9.24 µM]
CCOC(=O)C1=C(C)NC(=O)NC1/C(C)=C/c1ccccc1 (stereo not drawn)	21µM*	?	10%	-2%	i	-15%
Cc1ccc2oc(-c3ccc(C)c(NC(=O)C(C)(C)Oc4ccc(Cl)cc4)c3)nc2c1	i	.	.	.	i	.
O=C(Nc1ncc(Cc2ccc(C(F)(F)F)cc2)s1)c1ccc(-c2cccc([N+](=O)[O-])c2)o1	4.6µM*	-11%	?	.	i	-1%
CCC(=O)N1CCc2cc(S(=O)(=O)CCC(=O)N3CCN(c4cccc(C)c4)C(C)C3)ccc21 (stereo not drawn)	i	.	.	.	i	.
Cn1c(SC/C=C/c2ccccc2)nnc1-c1cccs1	i	21%	2%	-3%	i	3%
CCCCn1c(SCC(=O)Nc2nnc(CC)s2)nc2c1c(=O)n(C)c(=O)n2C	21µM*	2.8µM*	1%	14%	i	?
CC1=CC2=NC(=O)/C(=C/c3cccs3)C(=N)N2O1	i	12%	5%	-3%	i	-2%
COc1ccc(CNc2ncnc3nc[nH]c23)cc1	i	-5%	.	.	i	1%
COc1ccc(-c2nc3c4ccccc4ccn3c2Cc2cccc(F)c2)cc1OC	i	?	.	.	i	23µM*
CN1CCN(c2ccc(-c3nc(-c4ccccc4)no3)cc2[N+](=O)[O-])CC1	i	.	.	.	i	.
CC1CCCCN1c1nnc(NC(=O)Nc2ccccc2F)s1 (stereo not drawn)	i	.	.	.	i	.
CC(C)C(c1nnnn1C(C)(C)C)N1CCC(Cc2ccccc2)CC1 (stereo not drawn)	?	-10%	21µM*	7%	i	0%
Cc1cc(C=C2C(=O)c3ccccc3C2=O)c(C)n1-c1ccc(Cl)cc1	16µM*	13%	8%	-8%	?	9%
COc1ccc(CCn2c(=N)c(C(=O)NC3CCCC3)cc3c(=O)n4ccccc4nc32)cc1	i	7%	21µM*	23µM*	i	-1%
COc1ccc(-c2cc(C3CCN(Cc4cccc(C(F)(F)F)c4)CC3)[nH]n2)cc1	?	?	?	?	?	16µM*
O=C(Nc1ccc(-n2nncc2-c2ccco2)cc1)c1ccc(F)cc1	16µM*	-16%	26%	?	i	-10%
CC(C)N(Cc1ccccc1)C(=O)Cn1ncc2c([nH]c3ccccc32)c1=O	i	.	.	.	i	.
Cc1ccc(-c2nnc3ccc(SCC(=O)N4CCc5ccccc54)nn23)cc1	i	-1%	14%	18%	i	-7%
Cc1ccc(S(=O)(=O)N(C)Cc2nc(-c3ccccc3)oc2C)cc1	i	.	.	.	i	.
Cc1nonc1NC(=O)CSc1nc(C23CC4CC(CC(C4)C2)C3)nc2ccccc12	?	3%	10µM*	?	?	-3%
COc1cc(O)c(CC=C(C)C)c(O)c1C(=O)CCc1ccc(O)cc1	i	?	6.5µM*	?	i	-24%
CCN(CC)C(=O)c1ccc2c(c1)N(Cc1c(F)cccc1Cl)C(=O)c1ccccc1S2	i	.	.	.	i	.
Cc1sc2nc(CN3CCOCC3)nc(NCCc3ccccc3)c2c1C	8.2µM*	-1%	29%	-7%	i	-10%
SMILES	KB-V1 cytotox	HT1080 IDH1KD tx	MCF10A rerep	SW480 rerep	KB-3-1 tox	HT1080NT lethal
COc1ccc(CC(=O)Nc2ccc(-c3nc4ccccc4s3)c(C)c2)cc1OC	?	.	.	.	i	.
O=C(c1ccc(N2CCCC2)c([N+](=O)[O-])c1)N1CCc2ccccc2C1	2.6µM*	-11%	?	93%	?	-7%
C=CCNc1nc(Cl)nc(Nc2ccc(OC)cc2)n1	13µM*	-27%	3%	-6%	i	?
Cc1cc(NC(=O)CSc2nc3c(c(=O)n2-c2ccc(Br)cc2)SCC3)no1	?	-6%	8.2µM*	?	i	1%
Cc1ccc(S(=O)(=O)Nc2ccc(NC(=O)Nc3ccc(F)cc3F)cc2)cc1	23µM*	-12%	?	-70%	?	0%
Cc1cccc(NC2=Nc3ccccc3N3C2=Nc2c(c(C)nn2-c2ccccc2)C3c2ccc(O)c(O)c2)c1 (stereo not drawn)	?	16µM*	?	7.3µM*	?	15µM*
CCNC(=S)NNC(=O)c1csc2c1CCCC2	26µM*	?	19%	-3%	i	-25%
COc1ccccc1CNC(=O)C1CCCN(c2nn3cc(-c4ccc(F)cc4)nc3s2)C1 (stereo not drawn)	i	.	.	.	i	.
Cc1ccc(S(=O)(=O)N2CCC(C(=O)Nc3ccc(Oc4ccccc4)cc3)CC2)cc1	?	.	.	.	i	.
CCN(Cc1ccccc1)C(c1cc2ccc(C)cc2[nH]c1=O)c1nnnn1CCOC (stereo not drawn)	15µM*	7%	0%	1%	i	-3%
CNC(=O)c1ccc(-c2sc3nc(N4CCOCC4)c4c(c3c2N)CC(C)(C)OC4)o1	?	3%	2.9µM*	?	i	4%
O=C(NCc1ccco1)C1CCN(C(=O)c2cc3sccc3n2Cc2ccc(Cl)cc2)CC1	?	.	21µM*	?	?	.

Assay outcomes as filed in PubChem BioAssay.
